# Assay results reported in ChEMBL document CHEMBL1961873, “Compounds: GSK PKIS; Assays: Nanosyn kinase panel” (2012).
# What was measured:
# [1] = molecular target: Serine/threonine-protein kinase MARK2 (Homo sapiens) (UniProt Q7KZI7); conditions: at 1 µM
# [2] = molecular target: PAS domain-containing serine/threonine-protein kinase (Homo sapiens) (UniProt Q96RG2); conditions: at 0.1 µM
# [3] = molecular target: PAS domain-containing serine/threonine-protein kinase (Homo sapiens) (UniProt Q96RG2); conditions: at 1 µM
# [4] = molecular target: Phosphorylase b kinase gamma catalytic chain, skeletal muscle/heart isoform (Homo sapiens) (UniProt Q16816); conditions: at 0.1 µM
# [5] = molecular target: Phosphorylase b kinase gamma catalytic chain, skeletal muscle/heart isoform (Homo sapiens) (UniProt Q16816); conditions: at 1 µM
# [6] = molecular target: T1, Phosphorylase b kinase gamma catalytic chain, liver/testis isoform (Homo sapiens) (UniProt P15735); conditions: at 0.1 µM
# T1 sequence (whole entry): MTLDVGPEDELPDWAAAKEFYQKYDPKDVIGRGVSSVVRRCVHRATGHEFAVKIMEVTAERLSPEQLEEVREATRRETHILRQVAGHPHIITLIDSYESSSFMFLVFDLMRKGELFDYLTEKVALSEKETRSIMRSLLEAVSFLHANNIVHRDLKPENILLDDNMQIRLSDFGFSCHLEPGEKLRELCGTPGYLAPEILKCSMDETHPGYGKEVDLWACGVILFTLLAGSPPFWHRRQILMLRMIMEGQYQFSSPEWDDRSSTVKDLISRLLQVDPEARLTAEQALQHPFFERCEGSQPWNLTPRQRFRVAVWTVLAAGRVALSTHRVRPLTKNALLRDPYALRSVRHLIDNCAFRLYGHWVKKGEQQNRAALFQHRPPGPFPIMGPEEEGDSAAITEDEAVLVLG
# [7] = molecular target: T1, Phosphorylase b kinase gamma catalytic chain, liver/testis isoform (Homo sapiens); conditions: at 1 µM
# [8] = molecular target: Serine/threonine-protein kinase pim-1 (Homo sapiens) (UniProt P11309); conditions: at 0.1 µM
# [9] = molecular target: Serine/threonine-protein kinase pim-1 (Homo sapiens) (UniProt P11309); conditions: at 1 µM
# [10] = molecular target: Serine/threonine-protein kinase pim-2 (Homo sapiens) (UniProt Q9P1W9); conditions: at 0.1 µM
# [11] = molecular target: Serine/threonine-protein kinase pim-2 (Homo sapiens) (UniProt Q9P1W9); conditions: at 1 µM
# [12] = molecular target: Serine/threonine-protein kinase pim-3 (Homo sapiens) (UniProt Q86V86); conditions: at 0.1 µM
# [13] = molecular target: Serine/threonine-protein kinase pim-3 (Homo sapiens) (UniProt Q86V86); conditions: at 1 µM
# [14] = molecular target: T2, MAP kinase-activated protein kinase 5 (Homo sapiens) (UniProt Q8IW41); conditions: at 0.1 µM
# T2 sequence (whole entry): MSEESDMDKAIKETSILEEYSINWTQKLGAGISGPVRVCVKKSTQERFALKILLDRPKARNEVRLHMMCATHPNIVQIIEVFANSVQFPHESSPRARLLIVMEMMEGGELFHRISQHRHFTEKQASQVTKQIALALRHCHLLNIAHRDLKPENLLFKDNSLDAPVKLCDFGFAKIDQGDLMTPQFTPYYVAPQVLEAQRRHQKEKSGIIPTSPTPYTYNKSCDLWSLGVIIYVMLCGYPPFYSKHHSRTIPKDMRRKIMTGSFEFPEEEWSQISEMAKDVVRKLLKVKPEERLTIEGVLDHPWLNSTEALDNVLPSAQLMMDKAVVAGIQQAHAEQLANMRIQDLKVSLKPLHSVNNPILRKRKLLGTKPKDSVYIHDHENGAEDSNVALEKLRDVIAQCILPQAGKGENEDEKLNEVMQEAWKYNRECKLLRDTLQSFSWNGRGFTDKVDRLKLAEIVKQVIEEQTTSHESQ
# [15] = molecular target: T2, MAP kinase-activated protein kinase 5 (Homo sapiens); conditions: at 1 µM
# [16] = molecular target: Serine/threonine-protein kinase SIK1 (Homo sapiens) (UniProt P57059); conditions: at 0.1 µM
# [17] = molecular target: Serine/threonine-protein kinase SIK1 (Homo sapiens) (UniProt P57059); conditions: at 1 µM
# [18] = molecular target: Serine/threonine-protein kinase SIK2 (Homo sapiens) (UniProt Q9H0K1); conditions: at 0.1 µM
# [19] = molecular target: Serine/threonine-protein kinase SIK2 (Homo sapiens) (UniProt Q9H0K1); conditions: at 1 µM
# [20] = molecular target: T3, Serine/threonine-protein kinase TBK1 (Homo sapiens) (UniProt Q9UHD2); conditions: at 0.1 µM;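 also: values are the mean TBK1 inhibition, taken from the GSK PKIS screening data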
# T3 sequence (whole entry): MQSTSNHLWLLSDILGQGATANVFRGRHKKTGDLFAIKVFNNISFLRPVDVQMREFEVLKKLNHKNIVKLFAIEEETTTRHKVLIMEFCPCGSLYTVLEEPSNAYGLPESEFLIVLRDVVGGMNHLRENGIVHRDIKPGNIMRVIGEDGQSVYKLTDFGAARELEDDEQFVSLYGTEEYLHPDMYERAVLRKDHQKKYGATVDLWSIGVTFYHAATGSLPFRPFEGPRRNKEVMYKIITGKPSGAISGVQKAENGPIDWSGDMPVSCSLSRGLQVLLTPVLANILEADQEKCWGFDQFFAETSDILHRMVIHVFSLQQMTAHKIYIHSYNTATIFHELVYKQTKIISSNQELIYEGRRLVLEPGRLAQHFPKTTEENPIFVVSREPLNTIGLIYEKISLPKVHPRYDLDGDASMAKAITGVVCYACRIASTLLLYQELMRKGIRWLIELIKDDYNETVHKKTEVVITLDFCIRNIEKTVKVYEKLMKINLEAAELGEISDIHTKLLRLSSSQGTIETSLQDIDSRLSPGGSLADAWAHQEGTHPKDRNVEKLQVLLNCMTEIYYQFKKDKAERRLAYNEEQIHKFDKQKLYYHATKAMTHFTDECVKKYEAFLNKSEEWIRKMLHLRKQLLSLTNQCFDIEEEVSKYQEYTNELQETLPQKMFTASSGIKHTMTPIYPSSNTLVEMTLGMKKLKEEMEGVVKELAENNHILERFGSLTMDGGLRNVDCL
# Serine/threonine-protein kinase SIK2 (Homo sapiens), sequence (Q9H0K1 whole entry, looked up): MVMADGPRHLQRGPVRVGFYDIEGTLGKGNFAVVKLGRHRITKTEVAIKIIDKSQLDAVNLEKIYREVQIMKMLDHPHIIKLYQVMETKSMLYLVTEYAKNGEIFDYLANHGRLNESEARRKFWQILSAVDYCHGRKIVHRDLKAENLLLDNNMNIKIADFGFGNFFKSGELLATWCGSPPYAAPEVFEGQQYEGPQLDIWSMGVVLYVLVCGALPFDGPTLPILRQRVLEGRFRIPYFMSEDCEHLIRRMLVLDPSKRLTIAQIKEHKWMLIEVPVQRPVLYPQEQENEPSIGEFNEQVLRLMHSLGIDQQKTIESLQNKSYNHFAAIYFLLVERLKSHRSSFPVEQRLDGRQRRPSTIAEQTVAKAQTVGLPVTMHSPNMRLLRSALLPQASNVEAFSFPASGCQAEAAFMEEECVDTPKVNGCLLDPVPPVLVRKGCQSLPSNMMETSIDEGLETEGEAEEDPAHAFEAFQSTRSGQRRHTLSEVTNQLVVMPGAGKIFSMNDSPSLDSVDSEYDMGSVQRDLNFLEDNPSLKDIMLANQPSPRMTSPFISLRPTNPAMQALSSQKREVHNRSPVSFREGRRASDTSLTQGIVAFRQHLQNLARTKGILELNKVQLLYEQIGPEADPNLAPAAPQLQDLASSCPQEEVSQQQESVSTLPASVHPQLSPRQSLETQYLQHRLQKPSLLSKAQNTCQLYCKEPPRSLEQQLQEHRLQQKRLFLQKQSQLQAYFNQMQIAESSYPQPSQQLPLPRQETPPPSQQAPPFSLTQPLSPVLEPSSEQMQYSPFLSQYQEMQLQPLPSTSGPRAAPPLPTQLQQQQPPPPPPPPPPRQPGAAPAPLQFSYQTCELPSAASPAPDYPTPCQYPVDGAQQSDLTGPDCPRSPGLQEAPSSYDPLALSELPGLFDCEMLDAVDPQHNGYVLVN
# Serine/threonine-protein kinase pim-2 (Homo sapiens), sequence (Q9P1W9 whole entry, looked up): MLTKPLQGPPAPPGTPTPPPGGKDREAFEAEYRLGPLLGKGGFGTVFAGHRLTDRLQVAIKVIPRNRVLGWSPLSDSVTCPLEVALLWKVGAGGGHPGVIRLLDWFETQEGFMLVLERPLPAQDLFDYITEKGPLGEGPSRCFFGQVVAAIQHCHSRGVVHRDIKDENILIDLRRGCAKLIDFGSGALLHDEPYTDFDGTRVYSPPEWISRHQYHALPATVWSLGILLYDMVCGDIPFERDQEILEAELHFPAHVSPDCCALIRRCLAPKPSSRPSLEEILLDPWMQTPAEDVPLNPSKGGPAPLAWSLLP
# PAS domain-containing serine/threonine-protein kinase (Homo sapiens), sequence (Q96RG2 whole entry, the tested form may be a part, canonical isoform): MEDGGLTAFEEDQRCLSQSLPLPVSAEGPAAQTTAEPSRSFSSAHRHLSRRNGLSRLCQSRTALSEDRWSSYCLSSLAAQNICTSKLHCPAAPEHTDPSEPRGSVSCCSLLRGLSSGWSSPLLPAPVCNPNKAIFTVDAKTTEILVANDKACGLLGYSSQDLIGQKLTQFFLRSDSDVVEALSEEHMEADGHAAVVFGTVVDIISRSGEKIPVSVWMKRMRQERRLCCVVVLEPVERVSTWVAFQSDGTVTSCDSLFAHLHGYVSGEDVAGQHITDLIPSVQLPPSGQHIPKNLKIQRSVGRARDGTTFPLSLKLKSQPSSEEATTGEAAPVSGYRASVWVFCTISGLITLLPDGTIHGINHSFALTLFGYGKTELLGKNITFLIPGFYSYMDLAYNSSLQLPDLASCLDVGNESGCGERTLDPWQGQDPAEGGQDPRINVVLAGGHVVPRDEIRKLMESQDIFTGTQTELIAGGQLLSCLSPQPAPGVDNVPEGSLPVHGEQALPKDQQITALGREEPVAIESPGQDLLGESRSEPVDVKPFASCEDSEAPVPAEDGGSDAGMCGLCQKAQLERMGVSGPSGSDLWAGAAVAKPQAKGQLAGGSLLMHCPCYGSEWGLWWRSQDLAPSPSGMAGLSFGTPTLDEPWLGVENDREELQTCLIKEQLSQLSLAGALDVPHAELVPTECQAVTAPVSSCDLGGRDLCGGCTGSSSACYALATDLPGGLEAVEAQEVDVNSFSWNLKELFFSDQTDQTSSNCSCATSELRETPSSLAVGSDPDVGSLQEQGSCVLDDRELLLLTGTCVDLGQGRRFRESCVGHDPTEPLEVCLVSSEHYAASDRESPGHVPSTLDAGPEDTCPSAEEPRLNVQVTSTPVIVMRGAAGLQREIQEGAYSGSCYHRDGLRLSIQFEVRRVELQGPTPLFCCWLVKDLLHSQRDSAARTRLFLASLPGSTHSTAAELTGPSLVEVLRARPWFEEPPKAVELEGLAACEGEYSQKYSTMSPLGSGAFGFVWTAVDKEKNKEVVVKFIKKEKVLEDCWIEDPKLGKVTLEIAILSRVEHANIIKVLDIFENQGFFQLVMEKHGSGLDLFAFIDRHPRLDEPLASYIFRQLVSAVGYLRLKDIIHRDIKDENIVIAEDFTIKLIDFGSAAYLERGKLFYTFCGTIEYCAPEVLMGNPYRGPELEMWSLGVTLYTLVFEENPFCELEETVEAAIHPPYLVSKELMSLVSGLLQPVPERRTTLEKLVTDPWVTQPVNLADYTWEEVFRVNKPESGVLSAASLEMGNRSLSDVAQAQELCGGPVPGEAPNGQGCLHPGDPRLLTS
# Serine/threonine-protein kinase MARK2 (Homo sapiens), sequence (Q7KZI7 whole entry, the tested form may be a part): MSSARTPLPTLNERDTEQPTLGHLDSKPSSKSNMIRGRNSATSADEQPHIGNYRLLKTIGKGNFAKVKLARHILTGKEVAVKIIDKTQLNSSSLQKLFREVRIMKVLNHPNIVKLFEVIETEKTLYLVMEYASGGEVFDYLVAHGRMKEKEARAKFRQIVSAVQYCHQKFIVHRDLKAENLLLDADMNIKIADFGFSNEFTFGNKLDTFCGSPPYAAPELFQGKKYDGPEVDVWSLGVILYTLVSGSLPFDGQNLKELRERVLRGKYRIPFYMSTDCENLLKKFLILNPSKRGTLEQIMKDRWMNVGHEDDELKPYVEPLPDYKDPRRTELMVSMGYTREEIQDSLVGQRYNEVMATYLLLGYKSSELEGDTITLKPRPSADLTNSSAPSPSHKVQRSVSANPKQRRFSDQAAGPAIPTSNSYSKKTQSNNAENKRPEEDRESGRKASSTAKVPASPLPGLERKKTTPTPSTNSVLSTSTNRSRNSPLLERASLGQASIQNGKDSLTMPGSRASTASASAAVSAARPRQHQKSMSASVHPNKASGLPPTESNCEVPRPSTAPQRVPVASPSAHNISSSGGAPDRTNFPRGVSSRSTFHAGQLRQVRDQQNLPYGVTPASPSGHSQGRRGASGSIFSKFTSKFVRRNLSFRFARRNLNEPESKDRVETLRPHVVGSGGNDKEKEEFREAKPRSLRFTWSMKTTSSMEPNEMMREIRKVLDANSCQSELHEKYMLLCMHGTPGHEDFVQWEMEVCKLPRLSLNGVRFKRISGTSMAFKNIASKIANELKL
# Serine/threonine-protein kinase pim-1 (Homo sapiens), sequence (P11309 whole entry, looked up): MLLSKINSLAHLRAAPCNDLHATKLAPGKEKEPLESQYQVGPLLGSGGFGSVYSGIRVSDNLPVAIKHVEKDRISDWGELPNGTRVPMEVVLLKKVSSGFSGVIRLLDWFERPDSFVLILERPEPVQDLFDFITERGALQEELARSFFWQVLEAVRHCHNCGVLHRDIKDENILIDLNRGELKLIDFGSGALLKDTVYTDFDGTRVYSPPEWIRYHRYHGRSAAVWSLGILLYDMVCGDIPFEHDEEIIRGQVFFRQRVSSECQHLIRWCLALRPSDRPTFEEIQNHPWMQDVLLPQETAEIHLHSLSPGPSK
# Serine/threonine-protein kinase SIK1 (Homo sapiens), sequence (P57059 whole entry): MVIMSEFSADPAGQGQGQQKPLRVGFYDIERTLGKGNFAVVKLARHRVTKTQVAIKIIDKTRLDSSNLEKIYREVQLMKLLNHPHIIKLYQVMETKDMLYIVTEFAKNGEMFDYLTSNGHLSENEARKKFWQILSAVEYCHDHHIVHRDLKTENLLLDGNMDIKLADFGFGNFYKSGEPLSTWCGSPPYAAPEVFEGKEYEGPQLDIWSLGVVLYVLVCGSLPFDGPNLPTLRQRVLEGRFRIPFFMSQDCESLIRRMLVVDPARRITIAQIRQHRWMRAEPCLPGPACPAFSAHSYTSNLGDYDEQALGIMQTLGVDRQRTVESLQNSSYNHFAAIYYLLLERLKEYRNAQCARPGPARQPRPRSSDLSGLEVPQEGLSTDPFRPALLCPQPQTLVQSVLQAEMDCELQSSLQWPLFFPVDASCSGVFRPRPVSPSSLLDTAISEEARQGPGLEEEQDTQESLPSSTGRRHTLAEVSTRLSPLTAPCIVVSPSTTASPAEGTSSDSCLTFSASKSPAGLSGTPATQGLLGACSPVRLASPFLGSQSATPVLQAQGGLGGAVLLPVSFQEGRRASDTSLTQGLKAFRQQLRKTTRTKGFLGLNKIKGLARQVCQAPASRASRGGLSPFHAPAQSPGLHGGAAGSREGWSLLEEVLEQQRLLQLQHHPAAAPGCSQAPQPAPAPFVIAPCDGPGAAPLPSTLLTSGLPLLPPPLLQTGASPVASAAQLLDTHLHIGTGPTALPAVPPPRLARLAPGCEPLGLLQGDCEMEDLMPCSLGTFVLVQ
Structure (SMILES),inhibition [1] [%],inhibition [2] [%],inhibition [3] [%],inhibition [4] [%],inhibition [5] [%],inhibition [6] [%],inhibition [7] [%],inhibition [8] [%],inhibition [9] [%],inhibition [10] [%],inhibition [11] [%],inhibition [12] [%],inhibition [13] [%],inhibition [14] [%],inhibition [15] [%],inhibition [16] [%],inhibition [17] [%],inhibition [18] [%],inhibition [19] [%],inhibition [20] [%]
COc1cc(N2CCN(C(C)C)CC2)ccc1Nc1nc(Nc2ccc(F)cc2C(=O)NC[C@@H](O)CO)c2cc[nH]c2n1,1.35,-0.25,0.96,21,62,6.76,21.1,-0.41,1.79,-3.35,-3.2,1.39,5.28,2.43,4.77,1.88,9.27,4.52,9.21,1.74
c1ccc(Oc2ccc(Nc3ncc(-c4ccccc4)o3)cc2)cc1,0.42,-0.25,0.08,0.99,2.96,1.62,0.32,0.45,0.21,0.31,0.53,0.36,1.18,0.66,0.94,2.57,3.12,1.87,1.2,3.15
COc1cc2ncn(-c3cc(OCc4cccs4)c(C(N)=O)s3)c2cc1OC,2.32,2.13,6.7,3.47,6.14,3.82,10.1,0.81,2.01,-2.64,-1.58,3.33,8.26,2.5,5.17,4.36,23.7,6.37,24.9,3.06
NS(=O)(=O)c1ccc(Nc2cc(-c3ccc(O)c(F)c3)n[nH]2)cc1,7.38,-0.77,-1.58,-0.19,16,-5.86,-3.66,-1.13,0.95,-0.39,0.39,-0.55,1.15,-1.43,-1.22,-8.2,-0.79,-6.2,8.46,-1
CN(C)c1ccc2c(c1)/C(=C/Nc1ccc(S(N)(=O)=O)cc1)C(=O)N2,18.6,-0.32,-0.69,15.3,49.3,2.06,13.8,1.26,1.23,0.23,1.18,0.39,0.56,0.23,0.46,3.94,14.7,5.24,18.2,6.65
CCc1ccc(Oc2nccc(-c3c(-c4ccc(F)cc4)ncn3C3CCNCC3)n2)cc1,4.62,-0.7,0.69,1.39,2.98,5.05,5.44,2.14,1.74,0.08,0.04,1.11,3.63,1.38,2,5.66,14.7,3.65,19.4,4.53
O=C(NCC1CC1)c1ccc(-c2cccc(C(=O)NC3CC3)c2)cc1,1.08,0.62,-1.02,1.06,-2.22,2.3,-1.04,0.15,0.34,0.75,0.96,-0.84,-3.1,0.6,-0.88,0.25,4.41,-1.64,-0.16,2.28
C#Cc1cccc(Nc2ncnc3ccc(OCCCCNCCS(C)(=O)=O)cc23)c1,2.74,0.02,4.19,5.74,19,5.8,6.86,6.27,39.5,-2.91,-1.09,6.18,36.2,2.33,2.73,8.26,38.7,5.71,27.5,1.72
Cc1nnc(-c2ccc(C)c(-c3ccc(C(=O)NCc4ccc(Cl)cc4)cc3)c2)o1,2.93,-0.31,0.36,4.66,5.75,5.44,5.11,0.2,1.19,-3.59,-2.67,0.64,0.96,1.56,2.59,1.09,7.21,5.11,11.4,1.16
FC(F)(F)c1cccc(Nc2nccc(-c3cnn4nc(-c5ccccc5)ccc34)n2)c1,0.61,0.34,0.28,3.06,6.39,2.99,2.77,0.96,-0.68,0.77,1.06,-0.15,-0.3,0.76,0.4,-0.41,7,2.43,5.47,-0.2
N#Cc1ccc(Oc2nccc(-c3c(-c4ccc(F)cc4)ncn3C3CCNCC3)n2)cc1,-1.45,-0.29,-0.33,5.34,6.84,4.1,4.74,1.27,2.26,-0.01,0.58,0.29,0.8,1.34,1.48,5.1,7.69,2.82,9.93,1.69
Fc1ccc(-c2ncn(C3CCNCC3)c2-c2ccnc(Oc3ccc4c(c3)OCO4)n2)cc1,2.68,0.16,1.32,6.43,6.48,7.66,5.8,0.83,2.07,-0.04,0.71,0.14,1.3,2.12,2.05,5.99,6.9,2.25,18.5,2.29
NC(=O)c1cc(-c2ccc(F)cc2)cc(-c2ccncc2)c1N,-0.63,-1.01,-1.24,5.8,5.92,4.55,5.76,0.02,1.09,-0.12,-1.22,-0.69,-5.17,1.11,2.54,4.79,9.72,7.37,8.31,3.66
